Source: the supplement of paper PMC8975748
Counter-ions that a name gives are not always drawn.

test system: Saccharomyces cerevisiae BY4741 SeMeCo community; experiment: z-score of subpopulation abundance vs DMSO median, subpopulation auxotrophic for H; higher = larger share of this subpopulation than in DMSO controls; conditions: 10 µM; 24 h; SM minimal medium; subpopulation (auxotrophy): H
Experimental: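 Fluorescent four-plasmid SeMeCo (self-establishing metabolically cooperating S. cerevisiae BY4741 community; plasmids pH-mRuby2, pL-mWasabi, pU-eCFP, pM-TagRFP657) was grown 24 h in minimal SM medium with each Selleck FDA-approved drug at 10 µM in 384-well plates. Cells were fixed and imaged by high-content confocal microscopy. For each auxotrophic subpopulation (and the prototroph), a z-score gives the deviation from the DMSO vehicle-control population median.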

First: CC(NCCC(c1ccccc1)c1ccccc1)c1ccccc1 (stereo not given) [Fendiline hydrochloride]
Second: Clc1ccccc1C(c1ccccc1)(c1ccccc1)n1ccnc1 [Clotrimazole]
The “z-score of subpopulation abundance” value of the first is lower: -1.47 for the first, 6.9 for the second.

First: Nc1nc2ccc(OC(F)(F)F)cc2s1 [Riluzole]
Second: Nc1ccc2cc3ccc(N)cc3nc2c1 [Proflavine Hemisulfate]
The “z-score of subpopulation abundance” value of the first is lower: -0.43 for the first, 5.37 for the second.

Compared with `COc1ccc2[nH]c([S@@+]([O-])Cc3ncc(C)c(OC)c3C)nc2c1` [NEXIUM (esomeprazole magnesium)], `COc1ccnc(C[S+]([O-])c2nc3cc(-n4cccc4)ccc3[nH]2)c1C` (stereo not given) [Ilaprazole] is higher in “z-score of subpopulation abundance” value: 3.24 for the first, 4.64 for the second.

Going from `CCOC(=O)c1ccc(N)cc1` [Benzocaine hydrochloride] to `CCN(CC)CCOC(=O)c1ccc(N)cc1Cl` [Chloroprocaine HCl], the “z-score of subpopulation abundance” value rises from -0.31 to -0.3.

First: CC[C@H](Nc1ncnc2[nH]cnc12)c1nc2cccc(F)c2c(=O)n1-c1ccccc1 [Idelalisib (CAL-101, GS-1101)]
Second: O=C1NC(=O)C(c2ccccc2)(c2ccccc2)N1 [Phenytoin]
The “z-score of subpopulation abundance” value of the first is higher: 0.31 for the first, -0.22 for the second.

First: CO[C@@H]1[C@@H](OC(N)=O)[C@@H](O)[C@H](Oc2ccc3c(O)c(NC(=O)c4ccc(O)c(CC=C(C)C)c4)c(=O)oc3c2C)OC1(C)C [Novobiocin Sodium]
Second: COc1cccc2c1C(=O)c1c(O)c3c(c(O)c1C2=O)CC(O)(C(=O)CO)CC3OC1CC(N)C(O)C(C)O1 (stereo not given) [Doxorubicin (Adriamycin) HCl]
The “z-score of subpopulation abundance” value of the first is lower: 1.97 for the first, 4.08 for the second.

Compared with `C[C@@H]1CN(c2c(F)c(N)c3c(=O)c(C(=O)O)cn(C4CC4)c3c2F)C[C@H](C)N1` [Sparfloxacin], `CNC1CCCN(c2c(F)cc3c(=O)c(C(=O)O)cn(C4CC4)c3c2OC)C1` (stereo not given) [Balofloxacin] is lower in “z-score of subpopulation abundance” value: -0.34 for the first, -0.4 for the second.

Going from `C[C@]12CC[C@@H]3c4ccc(O)cc4CC[C@H]3[C@@H]1CC[C@@H]2OC(=O)CCC1CCCC1` [Estradiol Cypionate] to `C#C[C@]1(O)CC[C@H]2[C@@H]3CCc4cc(OC)ccc4[C@H]3CC[C@@]21C` [Mestranol], the “z-score of subpopulation abundance” value falls from -0.04 to -0.4.

Compared with `CC(C)[N+](C)(CCOC(=O)C1c2ccccc2Oc2ccccc21)C(C)C` [Propantheline bromide], `CCOC(=O)OC(C)OC1=C(C(=O)Nc2ccccn2)N(C)S(=O)(=O)c2ccccc21` (stereo not given) [Ampiroxicam] is lower in “z-score of subpopulation abundance” value: 0.9 for the first, -0.19 for the second.

Compared with `COc1ccccc1OCC(O)CN1CCN(CC(=O)Nc2c(C)cccc2C)CC1` (stereo not given) [Ranolazine], `COC(=O)C1=C(C)NC(C)=C(C(=O)OCCN(C)Cc2ccccc2)C1c1cccc([N+](=O)[O-])c1` (stereo not given) [Nicardipine HCl] is higher in “z-score of subpopulation abundance” value: -0.13 for the first, 0.19 for the second.

Compared with `Nc1nc(=O)[nH]cc1F` [Flucytosine], `Nc1ccc(S(=O)(=O)Nc2nccs2)cc1` [Sulfathiazole] is lower in “z-score of subpopulation abundance” value: 17.8 for the first, -1.09 for the second.

Going from `CC1(C)S[C@@H]2[C@H](NC(=O)[C@H](N)c3ccc(O)cc3)C(=O)N2[C@H]1C(=O)O` [Amoxicillin Sodium] to `CC1(C)S[C@@H]2[C@H](NC(=O)C(C(=O)O)c3ccccc3)C(=O)N2[C@H]1C(=O)O` (stereo not given in full) [Carbenicillin disodium], the “z-score of subpopulation abundance” value rises from -0.8 to -0.07.

First: COc1cnc(NS(=O)(=O)c2ccc(N)cc2)nc1 [Sulfameter]
Second: Cc1cc(NS(=O)(=O)c2ccc(N)cc2)no1 [Sulfamethoxazole sodium]
The “z-score of subpopulation abundance” value of the first is higher: -0.43 for the first, -0.82 for the second.

Going from `C#CCN(C)Cc1ccccc1` [Pargyline hydrochloride] to `CC1(C)S[C@@H]2[C@H](NC(=O)Cc3ccccc3)C(=O)N2[C@H]1C(=O)O` [Benzathine penicilline], the “z-score of subpopulation abundance” value rises from -0.83 to 0.18.

Compared with `Cc1c(-c2ccc(O)cc2)n(Cc2ccc(OCCN3CCCCCC3)cc2)c2ccc(O)cc12` [Bazedoxifene Acetate], `O=C(c1ccc(OCCN2CCCCC2)cc1)c1c(-c2ccc(O)cc2)sc2cc(O)ccc12` [Raloxifene] is higher in “z-score of subpopulation abundance” value: 0.29 for the first, 1.48 for the second.

Going from `Oc1ccc([C@H]2COc3cc(O)ccc3C2)cc1` [Equol] to `O=C1N=C(O)NC1(c1ccccc1)c1ccccc1` [Phenytoin Sodium], the “z-score of subpopulation abundance” value rises from -0.53 to -0.03.

First: CCc1c2c(nc3ccc(OC(=O)N4CCC(N5CCCCC5)CC4)cc13)-c1cc3c(c(=O)n1C2)COC(=O)[C@]3(O)CC [Irinotecan HCl Trihydrate]
Second: Cc1nc2n(c(=O)c1CCN1CCC(c3noc4cc(F)ccc34)CC1)CCCC2 [Risperidone]
The “z-score of subpopulation abundance” value of the first is lower: 0.65 for the first, 0.92 for the second.

Going from `O=c1ccn(C2CC(O)C(CO)O2)c(=O)[nH]1` (stereo not given) [2-deoxyuridine] to `CCn1cc(C(=O)O)c(=O)c2ccc(C)nc21` [Nalidixic acid], the “z-score of subpopulation abundance” value falls from 0.07 to -0.95.

Going from `CCOC(=O)C1=C[C@@H](OC(CC)CC)[C@H](NC(C)=O)[C@@H](N)C1` [Oseltamivir Phosphate] to `CC[C@H](C)C[C@H](C)CCCCCCCCC(=O)N[C@H]1C[C@@H](O)[C@@H](NCCN)NC(=O)[C@@H]2[C@@H](O)CCN2C(=O)[C@H]([C@H](O)CCN)NC(=O)[C@H]([C@H](O)[C@@H](O)c2ccc(O)cc2)NC(=O)[C@@H]2C[C@@H](O)CN2C(=O)[C@H]([C@@H](C)O)NC1=O` [Caspofungin Acetate], the “z-score of subpopulation abundance” value rises from 0.58 to 31.6.

First: Oc1c(I)cc(I)c2cccnc12 [Diiodohydroxyquinoline]
Second: N#C/C(=C1/SC[C@@H](c2ccc(Cl)cc2Cl)S1)n1ccnc1 [Luliconazole]
The “z-score of subpopulation abundance” value of the first is lower: 2.75 for the first, 18.4 for the second.
